In PubChem BioAssay (EPA / NIEHS):
Calls of active or inactive are those of the source. How the source made its calls: active means hit-call score of the fitted dose curve at least 0.9, where 1 is the maximum; inactive means score below 0.9.

Test: ATG_VDRE_CIS: Attagene CIS-FACTORIAL HepG2 Assay for human Vitamin D Receptor Element (VDRE) (AID 2282968)
Settings: HepG2 VDRE cis-reporter transcription, actives raise or lower the signal
Description: ATG_CIS is a cell-based, multiplexed-readout assay that uses HepG2, a human liver cell line, with measurements taken at 24 hours after chemical dosing in a 24-well plate.ATG_VDRE_CIS is one of 52 assay component(s) measured or calculated from the ATG_CIS assay. It is designed to make measurements of mRNA induction, a form of inducible reporter, as detected with fluorescence intensity signals by Reverse transcription polymerase chain reaction (RT-PCR) and Capillary electrophoresis technology.Data from the assay component ATG_VDRE_CIS was analyzed into 1 assay endpoint. This assay endpoint, ATG_VDRE_CIS, was analyzed with bidirectional fitting relative to DMSO as the negative control and baseline of activity. Using a type of inducible reporter, measures of mRNA for gain or loss-of-signal activity can be used to understand the reporter gene at the transcription factor-level as they relate to the gene VDR. Furthermore, this assay endpoint can be referred to as a primary readout, because this assay has produced multiple assay endpoints where this one serves a reporter gene function. To generalize the intended target to other relatable targets, this assay endpoint is annotated to the nuclear receptor intended target family, where the subfamily is non-steroidal.
Human liver HepG2 cells are transiently transfected with multiple reporter transcription units (MRTUs) in 6-well plates using FuGene 6 reagent (Roche; 3 ml FuGene/1 mg DNA). The MRTU constructs are regulated by a cis-regulating element (promoter). […] A major difference between the CIS and TRANS system is that in CIS activities of endogenous TFs are measured, whereas the TRANS assay evaluates changes in activities of exogenous, chimeric NR-Gal4 proteins. […] At the end of 24 hour incubation, total RNA was isolated using TriZol reagent (Invitrogen). The isolated RNA is then reverse-transcribed using oligo(dT) primer and Mo-MLV reverse transcriptase (Invitrogen) with DNAse I (Ambion) treatment for 30 min. The one-tenth of the produced cDNA was amplified by PCR using Taq DNA polymerase (Invitrogen) and two reporter sequence-specific primers. The PCR products were fluorescently labeled by primer extension with 6-arboxyfluorescein (6-FAM) 5'-labeled reporter sequence-specific primer (2 min at 95 C, 20 s at 68 C and 10 min at 72 C) and these products were digested with 5U of HpaI (New England Biolabs) for 2h at 37 C. The fragments were purified using Qiaquick PCR columns (Qiagen), analyzed on an ABI 3130xL genetic analyzer (Applied Biosystems) with peak positions identified by using a set of X-rhodamine (ROX)-labeled MapMarker1000 molecular weight standards (BioVentures). The raw capillary electrophoresis data was processed using Attagraph software (Attagene).

outcome, inactive:
Sc1nc2ccccc2s1
O=C(O)Cc1c[nH]c2ccccc12
O=C1NC(=O)C2CC=CCC12 (stereo not given)
NC(=O)c1ccc([N+](=O)[O-])cc1Cl
CCOC(=O)CC(=O)OCC
CC(=O)OC(C)(C)Cc1ccccc1
Brc1ccc(Oc2ccc(Br)cc2)cc1
N#CCN(CC#N)CCN(CC#N)CC#N
CC1=NN(c2cc(Cl)c(S(=O)(=O)O)cc2Cl)C(=O)C1N=Nc1ccc(S(=O)(=O)O)cc1 (stereo not given)
CC(C)CC(=O)CC(C)C
CCC(C)(CCC(C)C)C(=O)O (stereo not given)
CC(C)(Oc1ccc(Cl)cc1)C(=O)O
CCCCCCC(O)CCCCCCCCCCC(=O)OC (stereo not given)
C=CN1CCCCCC1=O
C/C=C(\C)C(=O)OCC/C=C\CC
CCOC(=O)c1ccccc1
CCc1cc(C(N)=S)ccn1
NC(=O)c1ccc(N)cc1
CC=CC(=O)O
CCCN[C@H]1CCc2nc(N)sc2C1
NCc1ccccc1
c1ccc2c(c1)Oc1ccccc1S2
CCCCCCCCCCCCCC
CC(=O)CCc1ccccc1
CCC(=O)OCc1ccc(OC)cc1
COc1ccccc1OCC(O)CO (stereo not given)
CCCCCCOC(=O)CCCCCCCC(=O)OCCCCCC
O=C(C(=O)c1ccccc1)c1ccccc1
CCCCCC1CCCC(=O)O1 (stereo not given)
[O-][n+]1ccc(Cl)cc1
CC/C=C/CCO
OCCN(CCO)c1cccc(Cl)c1
CNC[C@H](O)[C@@H](O)[C@H](O)[C@H](O)CO
CC1=C(CC=O)C(C)(C)CCC1
CC/C=C\CC1=C(C)CCC1=O
Cc1cccnc1
O=C(OCc1ccccc1)c1ccccc1

AC50, active:
O=C(C1CCCCC1)N1CC(=O)N2CCc3ccccc3C2C1 (stereo not given) 13.7 µM
COC(=O)[C@]1(C)CCC[C@@]2(C)[C@H]1CC=C1C=C(C(C)C)CC[C@@H]12 26.4 µM
CN(C)CCCN1c2ccccc2CCc2ccc(Cl)cc21 10.4 µM
